Drawing on PubChem BioAssay (NCATS), this text covers Potency for 15 molecules.

Records with an inconclusive call do not appear. The source made the active and inactive calls. Calls follow the shape of the dose curve; as a rule, active = well fitted curve in the direction sought with a large enough effect; inconclusive = small, poorly fitted or top-dose-only effect, or another doubt; inactive = no such curve, though single readings can be large; an effect the other way counts as inactive or inconclusive.

The nature of assay [1]: qHTS of pediatric cancer cell lines to identify multiple opportunities for drug repurposing: Confirmatory screen for BT-12 cells (AID 1347112). Also: potency is read from the fitted curve at half-maximal effect.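 Also: viability read after 48 h of compound exposure; nearly all actives have a fitted effect of over 55% in size.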 In outline:
(§1)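 Cells (500-1,000/well) rested 5 h, then received compounds for 48 h; metabolically active cells were measured by CellTiter-Glo luminescence. Final concentrations spanned up to 46 µM (MIPE, 11-point) or 0.59 nM-46 µM (NPC, 8-point) in primary screens, 11-point in follow-ups.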

A short description of assay [2]: qHTS of pediatric cancer cell lines to identify multiple opportunities for drug repurposing: Confirmatory screen for DAOY cells (AID 1347114). Also: nearly all actives have a fitted effect of over 65% in size. Also: potency is read from the fitted curve at half-maximal effect. In outline:
(§2)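 Viability measured as metabolically active cells via CellTiter-Glo luminescence following 48 hours of compound exposure, 11-point dilutions in confirmatory testing. 500-1,000 cells/well plated 5 hours before dosing; controls were DMSO and 2.3 µM bortezomib.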

Assay [3] can be described thus: qHTS of pediatric cancer cell lines to identify multiple opportunities for drug repurposing: Confirmatory screen for SJ-GBM2 cells (AID 1347116). Also: nearly all actives have a fitted effect of over 60% in size. Also: potency is read from the fitted curve at half-maximal effect. The method, boiled down:
as §2
(In qHTS, concentration-response curves come from the screen itself.)

Assay [4] is described as follows: qHTS of pediatric cancer cell lines to identify multiple opportunities for drug repurposing: Confirmatory screen for MG 63 (6-TG R) cells (AID 1347119). Also: nearly all actives have a fitted effect of over 55% in size. Also: potency is read from the fitted curve at half-maximal effect. The method, boiled down:
as §1

Assay [5] in a line: qHTS of pediatric cancer cell lines to identify multiple opportunities for drug repurposing: Confirmatory screen for control Hh wild type fibroblast cells (AID 1347121). Also: nearly all actives have a fitted effect of over 70% in size. Also: potency is read from the fitted curve at half-maximal effect. The method, boiled down: as §1
Assay [6] can be described thus: qHTS of pediatric cancer cell lines to identify multiple opportunities for drug repurposing: Confirmatory screen for U-2 OS cells (AID 1347122). Also: nearly all actives have a fitted effect of over 65% in size. Also: potency is read from the fitted curve at half-maximal effect. In outline: as §1
Assay [7] can be described thus: qHTS of pediatric cancer cell lines to identify multiple opportunities for drug repurposing: Confirmatory screen for Rh41 cells (AID 1347123).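 Also: 48 h compound exposure; nearly all actives have a fitted effect of over 60% in size.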 Also: potency is read from the fitted curve at half-maximal effect. In outline: as §1
Assay [8] in a line: qHTS of pediatric cancer cell lines to identify multiple opportunities for drug repurposing: Confirmatory screen for RD cells (AID 1347124).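 Also: cells exposed to compound for 48 h before viability readout; nearly all actives have a fitted effect of over 65% in size.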 Also: potency is read from the fitted curve at half-maximal effect. The method, boiled down: as §1
The nature of assay [9]: qHTS of pediatric cancer cell lines to identify multiple opportunities for drug repurposing: Confirmatory screen for Rh18 cells (AID 1347125). Also: nearly all actives have a fitted effect of over 55% in size. Also: potency is read from the fitted curve at half-maximal effect. The method, boiled down:
as §1

The nature of assay [10]: qHTS of pediatric cancer cell lines to identify multiple opportunities for drug repurposing: Confirmatory screen for Rh30 cells (AID 1347126). Also: nearly all actives have a fitted effect of over 55% in size. Also: potency is read from the fitted curve at half-maximal effect. In outline: as §1
Assay [11] is described as follows: qHTS of pediatric cancer cell lines to identify multiple opportunities for drug repurposing: Confirmatory screen for Saos-2 cells (AID 1347127). Also: nearly all actives have a fitted effect of over 60% in size. Also: potency is read from the fitted curve at half-maximal effect. The method, boiled down: as §1
Assay [12] in a line: qHTS of pediatric cancer cell lines to identify multiple opportunities for drug repurposing: Confirmatory screen for OHS-50 cells (AID 1347128). Also: potency is read from the fitted curve at half-maximal effect. In outline: as §1
The nature of assay [13]: qHTS of pediatric cancer cell lines to identify multiple opportunities for drug repurposing: Confirmatory screen for SK-N-SH cells (AID 1347129).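 Also: cells exposed to compound for 48 h before viability read; nearly all actives have a fitted effect of over 60% in size.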 Also: potency is read from the fitted curve at half-maximal effect. The method, boiled down: as §1
A short description of assay [14]: qHTS of pediatric cancer cell lines to identify multiple opportunities for drug repurposing: Confirmatory screen for LAN-5 cells (AID 1347113). Also: nearly all actives have a fitted effect of over 65% in size. Also: potency is read from the fitted curve at half-maximal effect. The method, boiled down: as §1
Assay [15] in a line: qHTS of pediatric cancer cell lines to identify multiple opportunities for drug repurposing: Confirmatory screen for BT-37 cells (AID 1347117). Also: nearly all actives have a fitted effect of over 55% in size. Also: potency is read from the fitted curve at half-maximal effect. The conditions noted are these: BT-37 pediatric cancer cells, viability; activity change, negative = cytotoxic: at 45.9 µM (top of the series). In outline: as §1
Assay [16] can be described thus: qHTS of pediatric cancer cell lines to identify multiple opportunities for drug repurposing: Confirmatory screen for TC32 cells (AID 1347118). Also: potency is read from the fitted curve at half-maximal effect. In outline:
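Measured quantity: luminescence from CellTiter-Glo, reflecting metabolically active TC32 cells following 48 h of compound. Curves came straight from multi-point titrations, with 8 or 11 points in primary and 11 in confirmatory screening.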

The nature of assay [17]: qHTS of pediatric cancer cell lines to identify multiple opportunities for drug repurposing: Confirmatory screen for NB-EBc1 cells (AID 1347115).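 Also: potency is read from the fitted curve at half-maximal effect; cells exposed to compound for 48 h before the viability read; nearly all actives have a fitted effect of over 45% in size.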 In outline:
as §1

Assay [18] has as its target Furin (Homo sapiens) (UniProt P09958). Nature of the assay: Furin counterscreen qHTS for Zika virus inhibitors (AID 1347149).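 Also: purified recombinant full-length human furin enzyme at 5 nM; fluorescence gain from furin cutting a BOC-RVRR-AMC peptide substrate over 15 min; top concentration of the series differs between compounds; nearly all actives have a fitted effect of over 70% in size.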 The method, boiled down:
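Fluorogenic cleavage of BOC-RVRR-AMC (2 microM final, Km ~15 µM) was monitored (ex 340, em 450 nm) at 37C after 15 min RT preincubation of 5 nM furin with compounds in HEPES pH 7.0 buffer with CaCl2 and Triton X-100. Percent inhibition was fitted to a 4-parameter Hill curve.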

Assay [19] deals with Zika virus NS2B-NS3 protease (linked construct). The experiment in a line: Confirmatory screen NINDS AMC qHTS for Zika virus inhibitors (AID 1347152). Also: potency is read from the fitted curve at half-maximal effect; nearly all actives have a fitted effect of over 70% in size. In outline: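 In this dose-response qHTS, AMC release from 10 microM Bz-Nle-KRR-AMC by 1 nM linked protease is measured over 15 minutes (about 20% conversion) at pH 8.0. Percent inhibition is fitted to a 4-parameter Hill curve.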

Chain of Furin (Homo sapiens) (P09958 whole entry, looked up): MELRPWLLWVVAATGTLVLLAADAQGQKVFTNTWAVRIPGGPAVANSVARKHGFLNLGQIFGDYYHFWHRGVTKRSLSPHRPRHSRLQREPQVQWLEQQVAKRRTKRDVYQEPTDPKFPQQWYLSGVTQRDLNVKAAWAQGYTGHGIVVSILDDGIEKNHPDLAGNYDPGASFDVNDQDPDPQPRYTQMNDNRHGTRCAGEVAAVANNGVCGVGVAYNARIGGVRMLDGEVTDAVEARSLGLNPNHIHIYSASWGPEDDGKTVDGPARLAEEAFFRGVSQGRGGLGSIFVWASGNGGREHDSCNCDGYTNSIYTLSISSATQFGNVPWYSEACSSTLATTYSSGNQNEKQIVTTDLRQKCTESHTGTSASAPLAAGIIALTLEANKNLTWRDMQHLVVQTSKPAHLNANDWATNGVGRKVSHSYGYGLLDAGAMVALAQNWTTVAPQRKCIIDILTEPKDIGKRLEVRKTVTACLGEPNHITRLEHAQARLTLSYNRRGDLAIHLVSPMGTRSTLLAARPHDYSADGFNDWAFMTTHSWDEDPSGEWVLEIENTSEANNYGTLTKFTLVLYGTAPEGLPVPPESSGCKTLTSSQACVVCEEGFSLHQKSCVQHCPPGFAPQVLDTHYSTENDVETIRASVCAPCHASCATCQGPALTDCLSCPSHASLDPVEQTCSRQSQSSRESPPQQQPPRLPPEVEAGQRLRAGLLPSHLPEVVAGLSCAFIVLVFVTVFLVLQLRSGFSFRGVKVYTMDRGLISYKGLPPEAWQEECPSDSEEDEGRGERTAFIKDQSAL

Turning to `Cn1cc(CNCC2CCN(c3ncc(C(=O)NO)cn3)CC2)c2ccccc21`, the Potency in assay [1] is 0.369 µM (active); in assay [2], 0.261 µM (active); in assay [3] it was 0.208 µM (active); in assay [4], 0.131 µM (active); in [5], 1.31 µM (active); in [6] it was 0.208 µM (active). Further, the Potency is 0.0329 µM (active) in assay [7]; 0.329 µM (active) in [8]; 0.131 µM (active) in assay [9]; 0.293 µM (active) in assay [10]; 0.208 µM (active) in [11]; 0.131 µM (active) in assay [12]. Besides, in assay [13], the Potency is 0.469 µM (active).
In the case of `N#CNC(=NCCCCCCOc1ccc(Cl)cc1)Nc1ccncc1`, the Potency in [14] is 0.0117 µM (active); in [2], 0.165 µM (active); in assay [3], 0.0414 µM (active); in assay [15], 0.0185 µM (active); in assay [16], 0.0041 µM (active); in [6], 0.293 µM (active). Further, the Potency in [7] is 0.0165 µM (active); in [8] it was 0.0369 µM (active); in [9], 0.0465 µM (active); in assay [11], 20.8 µM (active).
Regarding `CN(CC(=O)N(Cc1ccc(C2CCCCC2)cc1)c1ccc(C(=O)O)c(O)c1)S(=O)(=O)c1c(F)c(F)c(F)c(F)c1F`, the Potency result in assay [1], in assay [3] and in assay [5] was “inactive” throughout. For the same molecule, the Potency in [15] was 26.1 µM (active); in assay [16], 26.1 µM (active); in assay [4] it was 20.8 µM (active); in assay [11], 26.1 µM (active).
As to `COC1=C2C[C@@H](C)C[C@H](OC)[C@@H](O)[C@@H](C)C=C(C)[C@H](OC(N)=O)[C@@H](OC)C=CC=C(C)C(=O)NC(=CC1=O)C2=O`, the Potency in assay [14] was 1.47 µM (active); in assay [2] it was 5.85 µM (active); in assay [17], 9.27 µM (active); in [3] it was 1.31 µM (active); in [15] it was 1.04 µM (active); in assay [16], 0.928 µM (active). In addition, the Potency in assay [6] was 1.04 µM (active); in [7] it was 2.33 µM (active); in assay [8], 0.928 µM (active); in assay [9], 2.08 µM (active); in assay [11], 0.928 µM (active); in [12] it was 4.65 µM (active). Further, the Potency in assay [13] is 2.35 µM (active).
Take `O=C(C=CC=Cc1ccc2c(c1)OCO2)N1CCCCC1`: the Potency result in [1], in [2], in assay [3], in [15], in [4] and in [5] was “inactive” each time. Besides, the Potency result in assay [6], in [7], in assay [8], in [9], in [11] and in assay [12] was “inactive” throughout. Also, the Potency result in assay [13] is “inactive”. Also, the Potency in assay [16] is 10.4 µM (active).
Consider `N#Cc1c(C2CCNCC2)cc(-c2c(O)cccc2OCC2CC2)nc1N`, for which the Potency result in [1], in [16], in assay [5], in [9] and in assay [11] was “inactive” each time. Further, the Potency in [2] was 16.5 µM (active); in [7], 3.29 µM (active); in assay [13], 23.5 µM (active).
`O=C(O)c1ccc(Nc2ncc3c(n2)-c2ccc(Cl)cc2C(c2c(F)cccc2F)=NC3)cc1`: the Potency result in assay [1], in assay [14], in [5] and in assay [12] was “inactive” in each case. Besides, the Potency in [16] is 1.47 µM (active); in assay [6], 4.14 µM (active); in assay [7], 2.33 µM (active).
For the molecule `COc1cc(C=CC(=O)CC(=O)C=Cc2ccc(O)c(OC)c2)ccc1O`, the Potency was 38 µM (active) in assay [1]; 26.9 µM (active) in assay [14]; 30.2 µM (active) in [15]; 9.55 µM (active) in assay [16]; 26.9 µM (active) in assay [4]; 17 µM (active) in [7]. Also, the Potency in assay [11] was 33.9 µM (active).
On to `NS(=O)(=O)OC[C@@H]1C[C@@H](n2ccc3c(N[C@H]4CCc5ccccc54)ncnc32)C[C@H]1O`, for which the Potency result in [1], in assay [3], in assay [15], in assay [16], in assay [4] and in [5] was “inactive” each time. Moreover, the Potency entry in assay [6], in [8], in assay [9], in [10], in assay [11] and in assay [12] was “inactive” in each case.
For `Cn1cc(-c2cnn3c(N)c(Br)c([C@H]4CCCNC4)nc23)cn1`, the Potency result in [1], in [5], in [8] and in assay [9] was “inactive” in each case. Further, the Potency in [14] is 5.85 µM (active); in assay [15], 3.69 µM (active); in [16], 5.85 µM (active); in [6], 2.93 µM (active); in [7], 23.3 µM (active); in [13] it was 18.7 µM (active).
As for `Nc1ncn([C@@H]2O[C@H](CO)[C@@H](O)[C@@H]2O)c(=O)n1`, the Potency in [1] was 18.5 µM (active); in [14], 16.5 µM (active); in [3], 16.5 µM (active); in [15], 16.5 µM (active); in assay [16], 4.65 µM (active); in assay [6], 8.27 µM (active). Besides, the Potency was 16.5 µM (active) in [7]; 20.8 µM (active) in assay [8]; 20.8 µM (active) in [9]; 18.5 µM (active) in assay [10]; 20.8 µM (active) in [11]; 5.85 µM (active) in [12]. In addition, the Potency in assay [13] was 16.6 µM (active).
For `CN[C@@H]1C[C@H]2O[C@@](C)([C@H]1OC)n1c3ccccc3c3c4c(c5c6ccccc6n2c5c31)C(=O)N[C@H]4O`, the Potency was 0.928 µM (active) in assay [14]; 1.47 µM (active) in [2]; 2.61 µM (active) in assay [3]; 2.61 µM (active) in assay [15]; 0.414 µM (active) in assay [16]; 0.104 µM (active) in assay [4]. For the same molecule, the Potency in [5] is 10.4 µM (active); in assay [6], 0.369 µM (active); in assay [7], 1.04 µM (active); in assay [9] it was 1.47 µM (active); in assay [11], 0.585 µM (active); in assay [12] it was 0.585 µM (active). Also, the Potency in [13] is 0.332 µM (active); in assay [19], 19.2 µM (active). For the same molecule, the Potency entry in assay [18] is “inactive”.
Consider `O=C(NC1CC1)c1cccc(-c2ccc3c(NC(=O)C4CC4)n[nH]c3c2)c1`, for which the Potency result in assay [14], in assay [5] and in assay [9] was “inactive” throughout. Also, the Potency in [2] was 9.27 µM (active); in [16] it was 5.85 µM (active); in assay [4] it was 11.7 µM (active).
As to `CC(N[C@H]1CCCC[C@H]1NC(=O)c1ccc(Cl)cc1)c1cccc2ccccc12` (stereo not given in full), the Potency was 14.7 µM (active) in assay [14]; 23.3 µM (active) in assay [15]; 5.85 µM (active) in assay [16]; 23.3 µM (active) in assay [4]; 26.1 µM (active) in assay [11]; 20.8 µM (active) in [12]. The Potency in [13] was 9.35 µM (active).
Turning to `COc1ccc(C[C@@H](C)[C@@H](C)Cc2ccc(OC)c(OC)c2)cc1OC`, the Potency result in assay [14], in [3], in assay [6], in [9] and in assay [13] was “inactive” in each case. The Potency in assay [2] was 11.7 µM (active); in assay [16], 4.14 µM (active); in [4] it was 9.27 µM (active).
